This note sets out measurements from PubChem BioAssay (NCI).

About 79,000 compounds went through this panel and 15% of them were active in at least one assay; those are over-represented in the sample as a whole. Unmarked numbers belong to inactive results. Active and inactive are the calls of the source. Rule as the data show it: active = growth inhibition above about 70%; inactive = the rest.

Assay [1] can be described thus: NCI Yeast Anticancer Drug Screen. Data for the rad50 strain (AID 155).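 Also: 0% = growth of vehicle-only cultures of the same strain.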 As to conditions: S. cerevisiae rad50 strain growth inhibition, stronger effect = higher value. The procedure, abridged:
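Readout: growth inhibition relative to vehicle-treated cultures. Compound exposure was carried out in a genetically defined yeast strain deficient in DNA damage repair.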

Assay [2] can be described thus: NCI Yeast Anticancer Drug Screen. Data for the mec2-1 strain (AID 157). As to conditions: S. cerevisiae mec2-1 strain, stronger effect = higher value. The procedure, abridged:
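Compounds were applied to mec2-1 yeast cells. Their growth was then compared with that of vehicle-treated cultures to give growth inhibition.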

Assay [3] in a line: NCI Yeast Anticancer Drug Screen. Data for the sgs1 mgt1 strain (AID 161).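 Also: 0% = growth of cultures given vehicle only.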 As to conditions: S. cerevisiae sgs1 mgt1 strain, stronger effect = higher value. The procedure, abridged:
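Percent growth inhibition was derived by comparing compound-exposed mutant yeast with vehicle-exposed cultures. The strain carries alterations in DNA damage repair.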

The nature of assay [4]: NCI Yeast Anticancer Drug Screen. Data for the cln2 rad14 strain (AID 165).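 Also: 0% = growth equal to vehicle treated cultures.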 As to conditions: S. cerevisiae cln2 rad14 strain, stronger effect = higher value. The procedure, abridged:
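Strain: cln2 rad14 yeast, altered in cell cycle control and DNA damage repair. Read-out: growth inhibition vs vehicle.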

A short description of assay [5]: NCI Yeast Anticancer Drug Screen. Data for the bub3 strain (AID 167). The following applies: S. cerevisiae bub3 mutant strain, stronger effect = higher value. The essentials:
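Readout: yeast growth inhibition, expressed relative to vehicle-only wells. The test organism is a mutant strain from a panel with lesions in DNA repair or checkpoint genes.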

Assay [6] can be described thus: NCI Yeast Anticancer Drug Screen. Data for the mlh1 rad18 strain (AID 175). As to conditions: S. cerevisiae mlh1 rad18 strain growth inhibition, stronger effect = higher value. The essentials: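 A repair-deficient yeast strain is exposed to test compound, and growth is scored relative to vehicle-treated controls.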
Where [7] appears, read: at 5.0 µM (retest, dose inferred, filed as 0.5).
The mark [8] stands for this setting: at 50.0 µM (retest, dose inferred, filed as 5.0).

`O=C(O)/C=C/c1ccc(Cl)cc1Cl`: the growth inhibition in assay [1] (setting [7]) was 6%; in assay [1] (setting [8]), 95% (active); in assay [1] (at 50.0 µM) it was 89.5% (active); in assay [2] (setting [7]), -8%; in assay [2] (setting [8]), 56%; in assay [2] (at 50.0 µM), 33.5%. Further, the growth inhibition in assay [3] (setting [7]) is 2%; in assay [3] (setting [8]), 39%; in assay [3] (at 50.0 µM) it was 65.8%; in assay [4] (setting [7]), 1%; in assay [4] (setting [8]), 57%; in assay [4] (at 50.0 µM), 37.8%. Also, the growth inhibition was 41% in assay [5] (setting [7]); 85% (active) in assay [5] (setting [8]); 74.3% (active) in assay [5] (at 50.0 µM); 6% in assay [6] (setting [7]); 94% (active) in assay [6] (setting [8]); 92.6% (active) in assay [6] (at 50.0 µM).
For the compound `O=C1c2ccccc2C(=O)c2ncccc21`, the growth inhibition is 14% in assay [1] (setting [7]); 91% (active) in assay [1] (setting [8]); 96.3% (active) in assay [1] (at 50.0 µM); 8% in assay [2] (setting [7]); 86% (active) in assay [2] (setting [8]); 94.4% (active) in assay [2] (at 50.0 µM). In addition, the growth inhibition in assay [3] (setting [7]) is 8%; in assay [3] (setting [8]), 89% (active); in assay [3] (at 50.0 µM), 93.3% (active); in assay [4] (setting [7]), -2%; in assay [4] (setting [8]) it was 85% (active); in assay [4] (at 50.0 µM), 86.5% (active). Also, the growth inhibition in assay [5] (setting [7]) is 11%; in assay [5] (setting [8]) it was 87% (active); in assay [5] (at 50.0 µM), 91% (active); in assay [6] (setting [7]), 37%; in assay [6] (setting [8]) it was 95% (active); in assay [6] (at 50.0 µM), 97.8% (active).
Regarding `Cc1cc(Cl)c2c(c1)C(=O)/C(=C/c1ccc(Cl)cc1)O2`, the growth inhibition in assay [1] (setting [7]) was 5%; in assay [1] (setting [8]) it was 99% (active); in assay [1] (at 50.0 µM), 88.3% (active); in assay [2] (setting [7]), 18%; in assay [2] (setting [8]), 99% (active); in assay [2] (at 50.0 µM), 90% (active). The growth inhibition in assay [3] (setting [7]) is -17%; in assay [3] (setting [8]), 99% (active); in assay [3] (at 50.0 µM), 84.1% (active); in assay [4] (setting [7]) it was 26%; in assay [4] (setting [8]), 99% (active); in assay [4] (at 50.0 µM), 89.2% (active). In addition, the growth inhibition in assay [5] (setting [7]) was -22%; in assay [5] (setting [8]), 98% (active); in assay [5] (at 50.0 µM), 88.7% (active); in assay [6] (setting [7]), 13%; in assay [6] (setting [8]), 99% (active); in assay [6] (at 50.0 µM), 85.3% (active).
`CC1=C(C(=O)Nc2cc(C)ccc2C)C(c2cccc([N+](=O)[O-])c2)C(C(=O)Nc2cc(C)ccc2C)=C(C)N1`: the growth inhibition is 8% in assay [1] (setting [7]); 49% in assay [1] (setting [8]); -12.3% in assay [1] (at 50.0 µM); 19% in assay [2] (setting [7]); 72% (active) in assay [2] (setting [8]); 34.5% in assay [2] (at 50.0 µM). Further, the growth inhibition was 19% in assay [3] (setting [7]); 34% in assay [3] (setting [8]); 26.7% in assay [3] (at 50.0 µM); 5% in assay [4] (setting [7]); 61% in assay [4] (setting [8]); 19.2% in assay [4] (at 50.0 µM). Further, the growth inhibition in assay [5] (setting [7]) is 17%; in assay [5] (setting [8]), 74% (active); in assay [5] (at 50.0 µM), 29.6%; in assay [6] (setting [7]), 17%; in assay [6] (setting [8]), 65%; in assay [6] (at 50.0 µM), 31.6%.
For `CC(=O)Oc1c(Br)ccc2cc(C(Br)Br)c(C(=O)c3ccccc3)nc12`, the growth inhibition is 55% in assay [1] (setting [7]); 55% in assay [1] (setting [8]); 83.6% (active) in assay [1] (at 50.0 µM); 38% in assay [2] (setting [7]); 38% in assay [2] (setting [8]); 87.5% (active) in assay [2] (at 50.0 µM). Further, the growth inhibition was 51% in assay [3] (setting [7]); 51% in assay [3] (setting [8]); 87.5% (active) in assay [3] (at 50.0 µM); 30% in assay [4] (setting [7]); 30% in assay [4] (setting [8]); 82.9% (active) in assay [4] (at 50.0 µM). Also, the growth inhibition in assay [5] (setting [7]) was 25%; in assay [5] (setting [8]), 25%; in assay [5] (at 50.0 µM) it was 83.9% (active); in assay [6] (setting [7]), 53%; in assay [6] (setting [8]) it was 53%; in assay [6] (at 50.0 µM) it was 81.4% (active).
On to `COc1ccc(Oc2ccc(C(=O)C(CN(C)C)CN(C)C)cc2)cc1`, for which the growth inhibition in assay [1] (setting [7]) is -4%; in assay [1] (setting [8]) it was 96% (active); in assay [1] (at 50.0 µM) it was 84% (active); in assay [2] (setting [7]), -13%; in assay [2] (setting [8]), 97% (active); in assay [2] (at 50.0 µM), 87.8% (active). In addition, the growth inhibition in assay [3] (setting [7]) is 11%; in assay [3] (setting [8]), 98% (active); in assay [3] (at 50.0 µM), 85.8% (active); in assay [4] (setting [7]), -2%; in assay [4] (setting [8]), 95% (active); in assay [4] (at 50.0 µM), 87.8% (active). The growth inhibition is -3% in assay [5] (setting [7]); 96% (active) in assay [5] (setting [8]); 85.6% (active) in assay [5] (at 50.0 µM); 0% in assay [6] (setting [7]); 96% (active) in assay [6] (setting [8]); 86.5% (active) in assay [6] (at 50.0 µM).
As to `Cc1nc2c(nc1C)C(=O)C1=C(C2=O)C2C=CC1CC2`, the growth inhibition in assay [1] (setting [7]) was 0%; in assay [1] (setting [8]) it was 87% (active); in assay [1] (at 50.0 µM), 89.8% (active); in assay [2] (setting [7]) it was -2%; in assay [2] (setting [8]), 90% (active); in assay [2] (at 50.0 µM), 74.6% (active). In addition, the growth inhibition is 2% in assay [3] (setting [7]); 94% (active) in assay [3] (setting [8]); 94.7% (active) in assay [3] (at 50.0 µM); -3% in assay [4] (setting [7]); 68% in assay [4] (setting [8]); 57% in assay [4] (at 50.0 µM). In addition, the growth inhibition is 24% in assay [5] (setting [7]); 94% (active) in assay [5] (setting [8]); 93.5% (active) in assay [5] (at 50.0 µM); 2% in assay [6] (setting [7]); 93% (active) in assay [6] (setting [8]); 91.8% (active) in assay [6] (at 50.0 µM).
Regarding `COC1OC(CBr)C(OC(C)=O)C(OC(C)=O)C1OC(C)=O` (configuration not stated), the growth inhibition in assay [1] (setting [7]) was 7%; in assay [1] (setting [8]), -3%; in assay [1] (at 50.0 µM), 5.9%; in assay [2] (setting [7]) it was 5%; in assay [2] (setting [8]), 3%; in assay [2] (at 50.0 µM) it was 13.2%. Further, the growth inhibition is 8% in assay [3] (setting [7]); 3% in assay [3] (setting [8]); -3.6% in assay [3] (at 50.0 µM); 5% in assay [4] (setting [7]); 30% in assay [4] (setting [8]); 8.7% in assay [4] (at 50.0 µM). The growth inhibition in assay [5] (setting [7]) was 6%; in assay [5] (setting [8]), 3%; in assay [5] (at 50.0 µM), 82.3% (active); in assay [6] (setting [7]) it was -2%; in assay [6] (setting [8]) it was 2%; in assay [6] (at 50.0 µM) it was 18.9%.
As to `c1ccc(CC(Nc2cccnc2)c2ccccc2)cc1` (configuration not stated), the growth inhibition in assay [1] (setting [7]) was 6%; in assay [1] (setting [8]), 56%; in assay [1] (at 50.0 µM) it was 74.5% (active); in assay [2] (setting [7]) it was -13%; in assay [2] (setting [8]) it was 24%; in assay [2] (at 50.0 µM), 22.6%. In addition, the growth inhibition in assay [3] (setting [7]) is -2%; in assay [3] (setting [8]), 74% (active); in assay [3] (at 50.0 µM), 74.1% (active); in assay [4] (setting [7]), -1%; in assay [4] (setting [8]), 28%; in assay [4] (at 50.0 µM), 21.9%. Also, the growth inhibition is 24% in assay [5] (setting [7]); 40% in assay [5] (setting [8]); 56.1% in assay [5] (at 50.0 µM); 1% in assay [6] (setting [7]); 60% in assay [6] (setting [8]); 75.3% (active) in assay [6] (at 50.0 µM).
